Most compounds without a hit are left out; they make up all but 8.8% or so of the library.
HT1080 IDH1KD tx = toxicity to HT-1080 IDH1 knockdown cells (counter line); Potency, µM (highest dose often 46.1 µM), for the others: at the highest dose activity, negative = toxicity, actives largely listed as cytotoxic; 360,000 compounds, 2% hits; AID 686971; HT-1080 IDH1 knockdown viability, ATP luminescence, 48 h;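 also: potency is read from the fitted curve at half-maximal effect; 0% = DMSO wells and -100% = cell-free medium wells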
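Knockdown cells (IDH1KD HT-1080) received compounds 2 h after plating at 750 cells/well and were kept 48 h at 37 °C in 5% FBS RPMI. A CellTiter-Glo luminescence read gave % activity for curve fitting.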
HT1080-NT tox = kills 2HG-producing HT-1080-NT fibrosarcoma cells; HT-1080-NT fibrosarcoma viability, CellTiter-Glo ATP luminescence, 48 h; 360,000 compounds, 1.6% hits; Potency, µM (series often up to 46.1 µM), without a hit: at the highest dose activity, negative = less viability, most hits filed as cytotoxic;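 also: NT is the 2HG producing partner of a matched IDH1 knockdown line; potency is read from the fitted curve at half-maximal effect; 0% = DMSO-treated cells and -100% = media-only wells without cells; nearly all actives have a fitted effect of over 55% in size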
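Fibrosarcoma NT cells, 750 per well in 5% FBS RPMI, were exposed to compound for 48 hours. Viability: CellTiter-Glo luminescence.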
IL1B secr inh = inflammasome signaling inhibition, IL-1 beta readout | AID 743279 | activity change, % at 57.5 µM | THP-1 LPS/ATP IL-1B secretion, AlphaLISA, 16 h; hits give low values | 360,000 compounds, 4.7% hits; in the data active = activity change below about -50%; inconclusive = mostly about -30% to -49%
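Secreted IL-1B measured by AlphaLISA bead assay after 16 h compound exposure of THP-1 cells; compounds (final up to 57.5 uM) added 1 h before LPS (250 ng/mL) and ATP (1.25 mM) stimulation; lower signal means less secretion.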
KB-3-1 tox = kills parental KB-3-1 adenocarcinoma cells; KB-3-1 viability, CellTiter-Glo ATP luminescence, 72 h; Potency, µM (titrated, usually from 46.1 µM), actives largely listed as cytotoxic; 400,000 compounds, 1.4% hits; also: potency is read from the fitted curve at half-maximal effect; nearly all actives have a fitted effect of over 60% in size
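KB-3-1 parental drug-naive adenocarcinoma cells in DMEM/10% FBS, incubated 72 h at 37 C with pin-transferred compounds across a concentration series. Viability by CellTiter-Glo luminescence; concentration-response curves fitted after normalization.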
KB-V1 MDR tox = kills drug-selected multidrug resistant KB-V1 cells; AID 1347076; KB-V1 MDR cells viability, CellTiter-Glo, 72 h; 400,000 compounds, 3.4% hits; Potency, µM (top dose mostly 46.1 µM), usual class: cytotoxic; also: potency is read from the fitted curve at half-maximal effect; nearly all actives have a fitted effect of over 60% in size
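Potencies derive from concentration-effect curves fitted to normalized luminescence (CellTiter-Glo) of KB-V1 cells treated for 72 h at 37 degrees C in phenol-red-free DMEM containing 10% FBS.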
Active calls of the source: *; i = inactive; ? = inconclusive; . = no result given; ! = repeats disagree. Unless noted, calls follow the shape of the dose curve; as a rule, active = well fitted curve in the direction sought with a large enough effect; inconclusive = small, poorly fitted or top-dose-only effect, or another doubt; inactive = no such curve, though single readings can be large; an effect the other way counts as inactive or inconclusive. Unless noted, % is scaled to controls: 0 for no effect and ±100 for the full control effect.

SMILES | HT1080 IDH1KD tx | HT1080-NT tox | IL1B secr inh | KB-3-1 tox | KB-V1 MDR tox
c1ccc2c(c1)OCCOCCOCCOCCOc1ccccc1OCCOCCOCCO2 | -18% | -6% | -4 | 26µM* | 3.7µM*
O=C(NCc1ccc(F)cc1)c1cccc(S(=O)(=O)N2CCOCC2)c1 | 19% | 4% | -5 | i | i
CCn1c(COc2cccc(C)c2C)nnc1SCC(=O)N1CCN(c2ccc(OC)cc2)CC1 | -19% | -8% | 14 | 15µM* | 2.3µM*
CC1CCCN(C(=O)N2c3ccccc3Sc3ccccc32)C1 (configuration not stated) | 10µM* | ? | -1 | i | ?
CCCCCCN1C2=NCCCN2c2ccccc21 | -22% | -16% | -22 | i | i
COc1ccc(NC(=O)CC2C(=O)N(C)C(=S)N2Cc2ccc3c(c2)OCO3)cc1 (configuration not stated) | -7% | -6% | 12 | i | 15µM*
Cc1nn(-c2ccccc2)c2c1C(=O)N(Cc1ccccc1)C(=O)C(C)(C)C2 | -2% | -7% | 6 | i | i
COc1cc(NC(=O)CSc2c3c(nc4ccccc24)CCC3)cc(OC)c1OC | -9% | -12% | -60* | i | 15µM*
Cc1cc(C)cc(NC(=O)N2CCN(C)c3ncccc32)c1 | . | . | . | i | i
Cc1cc(C(=O)Nc2c(C)nn(Cc3ccccc3Cl)c2C)no1 | -26% | 1% | 42 | i | 21µM*
Cc1cc(C)c2c(=O)cc(C(=O)Nc3sc4c(c3C(=O)NCC3CCCO3)CCCC4)oc2c1 (configuration not stated) | . | . | . | i | i
CCCN(CCC)CC(O)Cn1cc(/C=C/C(=O)c2cccs2)c2ccccc21 (configuration not stated) | -1% | -7% | -104* | ? | ?
COc1ccc(NC(=O)c2noc3c2CCCC3)cc1Cl | . | . | . | i | i
CCC(C)NS(=O)(=O)c1ccc(NC(=O)C(Sc2ccccc2)c2ccccc2)cc1 (configuration not stated) | ? | -28% | -54* | ? | 16µM*
O=C(CSc1ncnc2nc[nH]c12)c1ccc2ccccc2c1 | ? | 23µM* | 5 | i | i
COc1ccc(NC(=O)C/C(C)=N/NC(=O)C(=O)NC2CCCCC2)c(OC)c1 | 13% | 24% | 9 | i | i
O=C1N=C(N2CCOCC2)SC1=Cc1ccco1 | 5% | 12% | -4 | ? | ?
COc1ccc(C(=O)N(Cc2ccc(C(C)C)cc2)C2CCS(=O)(=O)C2)cc1 (configuration not stated) | . | . | . | i | i
COc1ccc(C(=O)/C=C/Sc2nc3ccccc3o2)cc1 | 3.3µM* | ? | -95* | ? | ?
O=[N+]([O-])c1ccc(O)c(/C=N/NC(=S)Nc2ccc(Cl)cc2Cl)c1 | 23µM* | ? | 119 | ? | i
O=C1c2ccc(Cl)cc2S(=O)(=O)c2cccc(C(=O)N3CCC(Cc4ccccc4)CC3)c21 | ? | ? | -99* | i | i
Clc1ccc(OCCN2CCCCC2)c(Cl)c1 | ? | -4% | -13 | i | i
COc1ccc(-c2csc(NC(CO)c3nc4ccccc4n3Cc3ccc(C)cc3)n2)cc1 (configuration not stated) | -7% | ? | -22 | ? | i
N#C/C(=C/c1ccc(O)c(O)c1)C(=O)NCc1ccc(Cl)cc1 | ? | ? | -6 | i | i
O=C(C1CC(=O)N(c2ccccc2)C1)N1CCN(c2ccccc2)CC1 (configuration not stated) | -2% | 5% | -8 | i | i
SMILES | HT1080 IDH1KD tx | HT1080-NT tox | IL1B secr inh | KB-3-1 tox | KB-V1 MDR tox
C(=NOCCc1ccccc1)c1ccccn1 | 21% | 1% | -11 | i | i
CCn1c2ccccc2c2cc(NS(=O)(=O)c3ccccc3C)ccc21 | ? | ? | 13 | 16µM* | ?
COC(=O)C1=C(C)NC(=O)C1(NC(=O)c1cc(OC)c(OC)c(OC)c1)C(F)(F)F (configuration not stated) | . | . | . | i | i
Cc1ccc2nc(Cl)c3cc(C(=O)NCCCN4CCC(C)CC4)sc3c2c1 | . | . | . | i | i
CCc1ccc(CN(C)C(=O)c2cc(=O)c3ccccc3o2)cc1 | -8% | -11% | 2 | i | i
CC(C)C(C)NC(=O)CN1C(=O)NC2(CCc3ccccc32)C1=O (configuration not stated) | 1% | 1% | 8 | i | i
COc1ccc(N2CCc3c(C)nc4c(OC)cc(OC)cc4c32)c(OC)c1 | ? | ? | -58* | ? | ?
CC(C)(C)CC(C)(C)Nc1c(-c2ccc(O)cc2)nc2cnccn12 | ? | ? | -15 | i | i
COc1ccc2sc3cccc(NCCN(C)C)c3c(=O)c2c1 | 16µM* | 16µM* | -7 | ? | ?
COc1ccc(Cc2c(C)nc(N)nc2Cl)cc1 | -9% | 2% | 0 | i | i
CO/N=C/NC(=O)Cc1cn(-c2ncc(C(F)(F)F)cc2Cl)c2ccccc12 | ? | -30% | -24 | ? | 13µM*
COC(=O)c1cccc(NC(=S)NCCC2=CCCCC2)c1 | 21µM* | -24% | 23 | ? | ?
Cn1nnnc1Sc1ncnc2scc(-c3ccccc3Cl)c12 | . | . | . | ? | i
CC1(C)CC(C(CC(=O)O)c2ccccc2)CCO1 (configuration not stated) | 1% | 1% | 8 | i | i
Cc1ccc([C@@H]2C[C@H]3[C@@H](CN2S(=O)(=O)c2ccc(C)cc2)C(=O)C[C@@H](c2ccccc2)N3S(=O)(=O)c2ccc(C)cc2)cc1 | -9% | 4% | 30 | i | i
O=C(c1ccc(C(F)(F)F)cc1)N1CCC(=O)N(C(COCc2ccc(Cl)cc2)Cc2ccccc2)CC1 (configuration not stated) | ? | ? | -61* | ? | ?
CN(C)c1nc(NCc2ccccc2)nc(SCC(=O)Nc2ccccc2)n1 | ? | ? | -77* | i | ?
Cc1ccc(NC(=O)c2ccc([N+](=O)[O-])o2)cc1C | 13µM* | 26µM* | -94* | 18µM* | i
CC1CC(C)(C)CC2(C1)NC(=O)N(CC(=O)N1CCN(S(=O)(=O)c3cccs3)CC1)C2=O (configuration not stated) | 3% | 5% | 5 | i | i
CNc1oc(-c2ccccc2Cl)nc1C#N | 9% | 7% | -4 | ? | 21µM*
O=C(CCNS(=O)(=O)c1ccccc1)NCC1CCCCC1 | -1% | -4% | 21 | i | i

High-throughput results: PubChem, National Center for Advancing Translational Sciences (NCATS)
